# TRPML1 inh: human mucolipin-1 channel inhibition; Q9GZU1; TRPML1-inducible cells, Ca2+ dye fluorescence, FDSS; active compounds read low; inhibition of EC80 agonist-evoked calcium signal; activity change, negative = inhibition, % (concentration not given with the values); actives 0.02% (n = 390,000); AID 624415; in the data active means activity change below about -50%; inconclusive means between about -30% and that limit;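 further: stimulus is agonist 54-4 at its EC80 concentration; on the % scale 0 is the no-effect control and ±100 the full control effect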
#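 TRPML1-DL cells, Tet-induced overnight (~16 h, 37 °C) at 1,500 cells/well, were loaded with Ca8 no-wash dye plus quencher for 45-90 min at room temperature. Compounds were pinned during FDSS kinetic reading; agonist 54-4 at EC80 (4 uM final) then added.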
# KCNH2 3.1 block: KCNH2 3.1 (human) potassium channel inhibition; AID 720553; U2OS KCNH2 3.1, thallium flux FluxOr; active compounds read low; activity change, % (tested at about 1.8 µM); actives 0.95% (n = 340,000);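 active means maximum activity change below -70%; inconclusive means maximum activity change from -70% to -50%; inactive means maximum activity change above -50%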;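 further: thallium influx rate constant from kinetic fluorescence after stimulation buffer; on the % scale 0 is the no-effect control and ±100 the full control effect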
#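 Kinetic fluorescence (2 min after stimulation buffer) measures Tl+ influx through KCNH2 3.1 expressed by viral transduction in U2OS cells; the rate constant is normalized against DMSO controls serving as positive and negative references.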
# PTAP TSG101 blk: blocks PTAP/TSG101 interaction to inhibit HIV-1 budding | Potency, µM (titrated, usually from 115 µM), for inactives: at the highest dose activity change, negative = inhibition, usual class: inhibitors | Fluorescence polarization, FITC-PTAP peptide / Tsg101 binding | 340,000 tested, under 10 active; active means well fitted inhibition curve with a large enough effect in the main read-out, with a control signal flat, not every such curve was filed as active; inconclusive means small, poorly fitted or top-dose-only effect, or effect the other way, or a change in a side signal; inactive means no such curve, though single readings can be large or run the other way; further: potency means the concentration at half of the fitted maximal effect; % of control where 0% means no effect
#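 Compounds were pin-transferred onto Tsg101 binding domain (10 uM final) in HEPES pH 7.5 buffer, then FITC-PTAP peptide was added at 50 nM final. After 20 min at RT, polarization reported peptide displacement across a qHTS concentration series.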
# GRP78 ERSR act: ER stress response induction in glioma. U87-MG GRP78 promoter luciferase reporter, 16 h. Potency, µM, without a hit: top-dose activation, actives largely listed as activators. actives 0.02% (n = 420,000). AID 602332; active means well fitted activation curve with a large enough effect; inconclusive means small, poorly fitted or top-dose-only effect; inactive means no such curve, though single readings can be large or run the other way; further: potency means the concentration at half of the fitted maximal effect; series mostly up to about 76 µM; % of control where 0% means no effect; nearly all actives have a fitted effect of over 35% in size
#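 ERSR induction read as luciferase luminescence (Bright-Glo, 10 min at room temperature) in stably transfected human U87-MG glioma cells exposed to compounds for 16 h, using GRP78 as sensor.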
# KCNH2 WT inh: inhibitors of human wildtype KCNH2 potassium channel | U2OS, BacMam KCNH2, thallium flux FluxOr; active compounds read low | actives 0.37% (n = 340,000) | AID 720551 | activity change, % at 1.84 µM;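 active means maximum activity change below -70%; inconclusive means maximum activity change between -70% and -50%; inactive means maximum activity change above -50%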; further: on the % scale 0 is the no-effect control and ±100 the full control effect
#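 U2OS cells transduced with wild-type KCNH2 virus are loaded with FluxOr dye for 45 min, and thallium flux is measured in kinetic reads before and after stimulation buffer. Rate constants are normalized to DMSO controls.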
# TRPML1 ag: agonists of human TRPML1 channel; activation, % (test concentration not listed); TRPML1-expressing cells, Ca2+ dye fluorescence, FDSS; Q9GZU1; AID 624414; actives 0.12% (n = 410,000); in the data active means activation above about 50%; inconclusive means mostly about 30% to 49%; further: 0% is about no effect
#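 Cells: TRPML1-DL, 1X Tet inducer, ~16 h at 37 degrees C/5% CO2. Dye: ABD Ca8 no-wash + quencher, 45-90 min RT. Read: 10 s baseline, compound add, 110 s agonist phase; 54-4 EC80 (4uM final), 110 s antagonist phase.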
# The depositor's hits bear a star; ? = inconclusive; · = not tested or not shown. The list is not random: actives were taken first. Their share in the collection is about 1%.
SMILES,TRPML1 inh,KCNH2 3.1 block,PTAP TSG101 blk,GRP78 ERSR act,KCNH2 WT inh,TRPML1 ag
O=C(CO/N=C/c1ccc(OC(F)F)cc1)NCc1cccs1,10.4,-79.5*,0.1%,-2.4%,-15.9,0.6
Cc1nc2cc(NC(=O)[C@@H]3C[C@@H](Sc4ccccn4)CN3Cc3cccc(Cl)c3)ccc2s1,·,·,·,-3.0%,·,·
OCC1(CCCc2ccccc2)CCN(Cc2ccc(F)cc2)CC1,1.0,-9.5,-1.7%,-3.4%,4.9,-0.7
Cc1ccc2[nH]nc(C(=O)N3CCOc4ccc(CN5CCc6sccc6C5)cc4C3)c2c1,·,·,·,-2.2%,·,·
Cc1ccc(S(=O)(=O)N(C)c2ccc(OC(=O)COc3ccccc3)cc2)cc1,1.0,3.6,-2.3%,1.6%,-6.1,2.8
COc1cc(NC(=O)NCCN2CCN(c3ccc(Cl)cc3)CC2)ccc1C,0.3,-81.5*,-1.2%,0.2%,-38.2,-0.1
Cc1ccc(S(=O)(=O)/N=C2/NC(=O)/C(=C/c3cc([N+](=O)[O-])ccc3O)S2)cc1,0.9,-5.9,28.5%,0.0%,-11.4,67.3*
Cc1nn2c(N3CCCC3)c3c(nc2c1-c1ccccc1)CCC3,10.6,2.9,1.5%,-2.7%,6.1,1.2
N=c1oc2c3c4c(cc2cc1C(=O)Nc1ccccc1)CCCN4CCC3,-6.0,-85.0*,?,5.6%,-223.0*,0.0
COc1ccccc1-c1ccnc(-n2ncc(C(=O)NC3CCCN(Cc4ccccc4)C3)c2C)n1 (stereo not drawn),·,·,·,-1.4%,·,·
Cc1ccc(C(=O)C(C)OC(=O)Cn2[nH]c(=O)c3ccccc3c2=O)cc1 (stereo not drawn),-13.1,27.1,-0.3%,-1.7%,14.3,-1.0
CN(C)S(=O)(=O)c1ccc(N2CCCC2)c(C(=O)NCc2ccc(Cl)cc2)c1,-0.7,-4.4,-5.2%,-4.4%,22.6,74.6*
Cc1cc(C)n(-c2nc(SCCN(C)C)c3c4c(sc3n2)COC(C)(C)C4)n1,1.9,-137.1*,-8.4%,-2.8%,?,0.1
N#C/C(=C/c1ccc(-c2ccc(S(=O)(=O)N3CCOCC3)cc2)o1)C(=O)NC1CC1,-2.3,9.8,-1.8%,-2.0%,-79.7*,-0.5
CC(C)=CC[C@@H](O)C1=CC(=O)c2c(O)ccc(O)c2C1=O,·,·,·,0.6%,·,·
Cc1cc2nc3c(=O)n(C4CCCCC4)c(=O)[nH]c3nc2cc1N,-30.0,-14.0,?,6.5%,-8.0,86.8*
O=C(/C=C/c1ccc(Cl)cc1Cl)N1CCN(c2ccc([N+](=O)[O-])c(N3CCOCC3)c2)CC1,-10.4,-18.2,-1.1%,-6.0%,-1.2,-0.2
C[n+]1cccc(Br)c1,·,·,·,-2.0%,·,-0.6
CCCCN(Cc1ccco1)S(=O)(=O)c1csc(C(N)=O)c1,-3.5,-182.1*,-3.7%,0.2%,-159.1*,-0.7
O=C(COC(=O)C1CCN(c2ccc(C(F)(F)F)cn2)CC1)Nc1ncc(Cl)cc1Cl,3.0,-71.1*,0.0%,-1.5%,2.6,2.1
COCCN(CC1CCCN(C2Cc3ccccc3C2)C1)C(=O)CCC(N)=O (stereo not drawn),4.4,-127.1*,-1.9%,2.1%,-42.5,0.2
Cc1ccc(S(=O)(=O)Nc2ccccc2CNc2ncc(Br)cc2Br)cc1,55.8,-94.2*,-0.1%,-2.7%,-0.8,1.8
COC(=O)c1ccc(NC(=O)c2nc(S(=O)(=O)Cc3ccccc3F)ncc2Cl)cc1,·,·,·,-10.8%,·,1.2
OC(CN1CCN(C(c2ccccc2)c2ccccc2)CC1)c1ccccc1 (stereo not drawn),·,-5.8,-2.0%,-4.2%,37.6,·
O=C(CO)NCCCOc1cccc(CN2CCCCC2)c1,·,·,·,-3.1%,·,·
Cc1cc(NS(=O)(=O)c2cn(C)nc2C)no1,14.9,-1.6,-2.7%,-4.1%,-135.1*,-0.4
CC(C)(O)C#Cc1ccc(C(=O)NCCN2Cc3ccccc3OC(c3ccccc3F)C2)o1 (stereo not drawn),·,·,·,-3.6%,·,·
COC(=O)C1=CN(c2ccc(F)cc2)C=C(C(=O)OC)C1c1ccc([N+](=O)[O-])cc1,31.0,?,·,-2.5%,-8.0,0.8

# Screening results from PubChem.
